Source: PMC7862700, “An all-to-all approach to the identification of sequence-specific readers for epigenetic DNA modifications on cytosine”

Tests used:
Experiment in all cases: DAPPL (digital affinity profiling via proximity ligation, sequencing); 10 mM Tris-HCl pH 7.5, 50 mM NaCl, 1 mM DTT, 4% glycerol, room temperature, 30 min; GST-TFs on glutathione beads, 16-mer random dsDNA library, 0.1% formaldehyde crosslink after washing; high values mean tight binding
FEV = target: T1, FEV (Homo sapiens, UniProt Q99581 1-238); settings: protein: recombinant; tags: N-terminal GST; dsDNA, one strand shown
T1 sequence: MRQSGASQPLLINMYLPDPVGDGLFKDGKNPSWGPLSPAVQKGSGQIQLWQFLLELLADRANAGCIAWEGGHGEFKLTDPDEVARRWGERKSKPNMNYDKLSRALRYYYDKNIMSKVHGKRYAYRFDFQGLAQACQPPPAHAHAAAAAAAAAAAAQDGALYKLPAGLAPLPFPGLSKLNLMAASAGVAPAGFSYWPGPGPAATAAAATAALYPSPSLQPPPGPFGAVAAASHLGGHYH
In short: (§1)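 Sequencing on an Illumina NextSeq500 followed washing, crosslinking with 0.1% formaldehyde, proximity ligation (BsaI/T4 ligase, 1 h, 37 °C) and PCR amplification of pools that had been incubated for 30 min at room temperature with 200 nmole of a random double-stranded 16-mer DNA library in Tris/NaCl/DTT/glycerol buffer. Each pool held DNA-barcoded human transcription factors, expressed in yeast as GST fusions and captured on glutathione beads, plus a tag-only sample. Binding signal is a hexamer's read frequency for a factor divided by its frequency in the tag-only sample.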

ETV5 = ETV5 (Homo sapiens, UniProt P41161 1-510); settings: protein: recombinant; tags: N-terminal GST; dsDNA, one strand shown
In short: as §1

HSF1 = HSF1 (Homo sapiens, UniProt Q00613 1-529); settings: protein: recombinant; tags: N-terminal GST; chain copies: 3; dsDNA, one strand shown
In short: as §1

SPIC = target: T2, SPIC (Homo sapiens, UniProt Q8N5J4 1-248); settings: protein: recombinant; tags: N-terminal GST; dsDNA, one strand shown
T2 sequence: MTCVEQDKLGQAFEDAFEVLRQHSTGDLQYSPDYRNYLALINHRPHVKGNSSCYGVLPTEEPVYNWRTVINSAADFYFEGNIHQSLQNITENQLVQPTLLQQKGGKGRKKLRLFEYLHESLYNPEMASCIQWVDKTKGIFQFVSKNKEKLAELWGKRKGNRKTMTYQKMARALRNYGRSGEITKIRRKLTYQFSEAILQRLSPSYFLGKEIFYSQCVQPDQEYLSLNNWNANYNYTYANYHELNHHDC
In short: as §1

ELF4 = ELF4 (Homo sapiens, UniProt Q99607 1-663); settings: protein: recombinant; tags: N-terminal GST; dsDNA, one strand shown
In short: as §1

ELK4 = target: T3, ELK4 (Homo sapiens, UniProt P28324-2 1-405); settings: protein: recombinant; tags: N-terminal GST; dsDNA, one strand shown
T3 sequence: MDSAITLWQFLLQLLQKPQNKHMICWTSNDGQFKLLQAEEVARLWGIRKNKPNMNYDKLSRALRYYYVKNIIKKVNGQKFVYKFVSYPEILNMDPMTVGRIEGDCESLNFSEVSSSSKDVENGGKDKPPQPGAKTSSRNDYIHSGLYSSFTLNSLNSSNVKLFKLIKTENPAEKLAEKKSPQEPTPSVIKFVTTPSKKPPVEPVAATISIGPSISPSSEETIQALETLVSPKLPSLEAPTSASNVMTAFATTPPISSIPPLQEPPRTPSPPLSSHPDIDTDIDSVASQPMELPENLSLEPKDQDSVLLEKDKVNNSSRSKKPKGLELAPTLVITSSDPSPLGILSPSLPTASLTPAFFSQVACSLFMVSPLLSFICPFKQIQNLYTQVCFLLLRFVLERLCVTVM
In short: as §1

ETV2 = target: T4, ETV2 (Homo sapiens, UniProt O00321 1-342); settings: protein: recombinant; tags: N-terminal GST; dsDNA, one strand shown
T4 sequence: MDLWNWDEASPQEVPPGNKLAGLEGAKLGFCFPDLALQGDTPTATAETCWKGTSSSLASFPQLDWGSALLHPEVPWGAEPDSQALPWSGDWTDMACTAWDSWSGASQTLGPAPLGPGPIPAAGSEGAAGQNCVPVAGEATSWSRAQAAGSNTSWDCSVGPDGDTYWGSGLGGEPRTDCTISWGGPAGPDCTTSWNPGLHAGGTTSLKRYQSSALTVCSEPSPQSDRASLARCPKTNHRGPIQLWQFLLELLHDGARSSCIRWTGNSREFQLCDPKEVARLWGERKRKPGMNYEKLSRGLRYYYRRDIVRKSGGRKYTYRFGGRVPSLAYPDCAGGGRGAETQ
In short: as §1

ELF3 = target: T5, ELF3 (Homo sapiens, UniProt P78545 1-371); settings: protein: recombinant; tags: N-terminal GST; dsDNA, one strand shown
T5 sequence: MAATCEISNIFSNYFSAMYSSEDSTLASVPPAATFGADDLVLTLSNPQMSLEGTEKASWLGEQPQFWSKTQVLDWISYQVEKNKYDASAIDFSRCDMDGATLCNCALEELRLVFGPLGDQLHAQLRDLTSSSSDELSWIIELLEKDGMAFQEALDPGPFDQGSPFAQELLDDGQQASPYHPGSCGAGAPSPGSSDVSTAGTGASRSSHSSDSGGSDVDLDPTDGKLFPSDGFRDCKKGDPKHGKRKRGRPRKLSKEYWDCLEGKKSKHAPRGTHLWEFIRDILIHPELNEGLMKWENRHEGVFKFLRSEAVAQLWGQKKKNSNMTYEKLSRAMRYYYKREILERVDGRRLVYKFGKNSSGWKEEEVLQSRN
In short: as §1

CRX = CRX (Homo sapiens, UniProt O43186 1-299); settings: protein: recombinant; tags: N-terminal GST; dsDNA, one strand shown
In short: as §1

ETV1 = ETV1 (Homo sapiens, UniProt P50549 1-477); settings: protein: recombinant; tags: N-terminal GST; dsDNA, one strand shown
In short: as §1

Chain of ELF4 (Q99607 whole entry): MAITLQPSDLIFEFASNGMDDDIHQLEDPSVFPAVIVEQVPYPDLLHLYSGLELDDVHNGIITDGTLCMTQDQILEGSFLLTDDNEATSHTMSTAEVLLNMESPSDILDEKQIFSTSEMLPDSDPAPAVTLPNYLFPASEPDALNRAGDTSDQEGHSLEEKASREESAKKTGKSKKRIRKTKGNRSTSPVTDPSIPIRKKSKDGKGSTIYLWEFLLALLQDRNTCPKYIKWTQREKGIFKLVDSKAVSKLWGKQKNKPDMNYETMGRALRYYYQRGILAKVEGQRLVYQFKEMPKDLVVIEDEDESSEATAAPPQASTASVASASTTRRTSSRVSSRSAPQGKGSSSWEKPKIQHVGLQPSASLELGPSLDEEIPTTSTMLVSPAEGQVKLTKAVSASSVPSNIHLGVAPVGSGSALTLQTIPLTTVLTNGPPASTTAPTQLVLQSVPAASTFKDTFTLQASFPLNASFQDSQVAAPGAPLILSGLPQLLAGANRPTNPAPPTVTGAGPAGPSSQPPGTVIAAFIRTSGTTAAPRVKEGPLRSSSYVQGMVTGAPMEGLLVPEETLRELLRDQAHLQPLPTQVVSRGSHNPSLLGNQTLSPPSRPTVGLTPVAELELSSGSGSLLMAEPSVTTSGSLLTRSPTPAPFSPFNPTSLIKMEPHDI
Chain of ETV1 (P50549 whole entry): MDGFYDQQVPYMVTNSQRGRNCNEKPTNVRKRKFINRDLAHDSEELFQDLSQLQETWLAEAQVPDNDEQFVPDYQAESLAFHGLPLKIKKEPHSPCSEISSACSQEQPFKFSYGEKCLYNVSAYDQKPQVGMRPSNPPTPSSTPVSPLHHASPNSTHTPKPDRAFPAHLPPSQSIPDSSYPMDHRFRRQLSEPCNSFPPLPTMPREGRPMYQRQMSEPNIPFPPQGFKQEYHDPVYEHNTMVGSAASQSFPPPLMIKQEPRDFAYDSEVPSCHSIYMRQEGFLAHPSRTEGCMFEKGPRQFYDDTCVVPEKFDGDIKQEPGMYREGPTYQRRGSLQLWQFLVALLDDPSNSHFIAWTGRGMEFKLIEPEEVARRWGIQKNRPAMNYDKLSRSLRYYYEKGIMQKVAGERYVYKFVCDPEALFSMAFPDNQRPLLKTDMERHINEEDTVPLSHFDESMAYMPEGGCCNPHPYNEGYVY
Chain of CRX (O43186 whole entry): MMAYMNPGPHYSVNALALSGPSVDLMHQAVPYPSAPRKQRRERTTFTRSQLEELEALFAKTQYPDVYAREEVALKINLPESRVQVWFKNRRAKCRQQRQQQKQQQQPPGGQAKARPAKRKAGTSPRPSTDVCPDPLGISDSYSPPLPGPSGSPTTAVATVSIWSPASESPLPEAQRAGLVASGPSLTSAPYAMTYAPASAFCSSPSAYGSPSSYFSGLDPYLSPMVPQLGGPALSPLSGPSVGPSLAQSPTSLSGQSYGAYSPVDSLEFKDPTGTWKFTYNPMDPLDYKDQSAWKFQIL
Chain of HSF1 (Q00613 whole entry): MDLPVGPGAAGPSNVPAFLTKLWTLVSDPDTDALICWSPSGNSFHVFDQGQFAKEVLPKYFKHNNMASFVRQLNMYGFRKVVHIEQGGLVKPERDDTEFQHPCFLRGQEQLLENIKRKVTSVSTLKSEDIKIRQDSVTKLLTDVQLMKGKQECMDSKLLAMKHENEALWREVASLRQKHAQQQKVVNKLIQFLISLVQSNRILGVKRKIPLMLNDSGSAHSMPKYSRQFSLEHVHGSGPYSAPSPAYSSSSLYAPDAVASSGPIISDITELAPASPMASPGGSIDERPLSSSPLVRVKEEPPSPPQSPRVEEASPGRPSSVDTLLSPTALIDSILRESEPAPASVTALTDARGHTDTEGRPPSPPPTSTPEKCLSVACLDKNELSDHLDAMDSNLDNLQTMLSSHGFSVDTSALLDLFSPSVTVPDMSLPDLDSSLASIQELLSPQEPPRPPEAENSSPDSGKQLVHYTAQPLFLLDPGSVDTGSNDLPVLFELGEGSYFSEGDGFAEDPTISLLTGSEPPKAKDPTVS
Chain of ETV5 (P41161 whole entry): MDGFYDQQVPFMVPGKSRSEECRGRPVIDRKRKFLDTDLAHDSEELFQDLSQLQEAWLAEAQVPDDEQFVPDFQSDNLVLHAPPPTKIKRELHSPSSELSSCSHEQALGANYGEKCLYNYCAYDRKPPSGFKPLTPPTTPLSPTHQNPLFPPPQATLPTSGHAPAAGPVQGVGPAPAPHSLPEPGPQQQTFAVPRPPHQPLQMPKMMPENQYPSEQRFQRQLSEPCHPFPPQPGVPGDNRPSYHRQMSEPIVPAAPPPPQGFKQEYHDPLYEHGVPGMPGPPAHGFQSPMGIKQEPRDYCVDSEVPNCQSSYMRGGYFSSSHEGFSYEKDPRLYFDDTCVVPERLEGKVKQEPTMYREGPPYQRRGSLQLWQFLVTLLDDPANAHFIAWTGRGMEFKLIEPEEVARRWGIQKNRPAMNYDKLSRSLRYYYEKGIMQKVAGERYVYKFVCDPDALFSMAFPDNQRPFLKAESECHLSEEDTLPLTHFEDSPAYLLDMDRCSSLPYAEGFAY

Sequence: TTATAC
- binding signal (FEV): 1.35 fold enrichment (6-mer frequency, TF over GST control)
- binding signal (ETV5): 1.29 fold enrichment (6-mer frequency, TF over GST control)
- binding signal (HSF1): 1.79 fold enrichment (6-mer frequency, TF over GST control)
- binding signal (SPIC): 1.42 fold enrichment (6-mer frequency, TF over GST control)
- binding signal (ELF4): 1.49 fold enrichment (6-mer frequency, TF over GST control)
- binding signal (ELK4): 1.38 fold enrichment (6-mer frequency, TF over GST control)
- binding signal (ETV2): 1.38 fold enrichment (6-mer frequency, TF over GST control)
- binding signal (ELF3): 1.43 fold enrichment (6-mer frequency, TF over GST control)
- binding signal (CRX): 2.54 fold enrichment (6-mer frequency, TF over GST control)
- binding signal (ETV1): 1.5 fold enrichment (6-mer frequency, TF over GST control)
